A selection: hits, their analogues and other compounds. The true share with any hit is near 5.2%.
NRP1-CendR mod = alters CendR peptide binding to human NRP-1; O14786; actives 0.85% (n = 360,000); FAM-RPARPAR peptide binding to NRP-1, fluorescence polarization; inhibition, % at 25 µM; AID 602438;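 active means inhibition or corrected inhibition above about 18%, plus a signal ratio from 0.5 to 1.5, limit read from the data, passing the limit was not always enough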
CR mimetic SO = lowers age-related superoxide in aged yeast cells; S. cerevisiae aged cells, superoxide DHE fluorescence; hits give low values; superoxide response (% of plate mean), % at 10 µM; actives 0.18% (n = 330,000); AID 2690;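 active means superoxide response under a set limit, about three screen SD below normal, cut at about 65% in these data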;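 further: yeast aged for seven days with compound at 30 °C before DHE staining; 100% = average MFI of all compound-treated wells on the plate with controls excluded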
PfM18AAP inh = blocks P. falciparum M18 aspartyl aminopeptidase. inhibition, % at 7.35 µM. recombinant PfM18AAP, H-Glu-NHMec fluorogenic cleavage. actives 1.2% (n = 290,000);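 active means inhibition above the campaign mean inhibition over all tested compounds plus 3 SD, cut at about 28% in these data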;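 further: 0% = plate median of test compound wells and 100% = 2 mM ZnCl2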
ALR inh = blocks human ALR sulfhydryl oxidase activity. purified ALR, DTT oxidation, H2O2 HRP-luminol luminescence. actives 3.8% (n = 290,000). AID 485317. P55789. inhibition, % (test concentration not listed);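 active means mean replicate inhibition above about 79%, with every replicate also reaching it, limit read from the data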
Target sequence (P55789 whole entry, looked up): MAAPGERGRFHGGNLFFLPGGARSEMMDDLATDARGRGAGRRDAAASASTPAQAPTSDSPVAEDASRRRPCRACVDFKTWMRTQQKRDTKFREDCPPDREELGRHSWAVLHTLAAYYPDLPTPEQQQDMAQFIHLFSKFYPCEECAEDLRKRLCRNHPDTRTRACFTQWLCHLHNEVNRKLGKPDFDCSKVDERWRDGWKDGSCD
A3G deaminase = APOBEC3G (human) deaminase inhibition; Q9HC16; recombinant A3G, ssDNA deamination FAM/TAMRA fluorescence; inhibition, % at 20 µM; actives 0.28% (n = 330,000); AID 493012;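 active means inhibition of at least 40% at 20 µM, with no more than 30% in the related APOBEC3A deaminase screen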;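 further: plate controls were DMSO wells with A3G for no effect and wells lacking A3G enzyme for full effect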
A3A deaminase = inhibitors of human APOBEC3A DNA deaminase; P31941; recombinant A3A, FAM/TAMRA ssDNA deamination fluorescence; inhibition, % at 20 µM; actives 0.41% (n = 330,000);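 active means at least 40% inhibition at 20 µM here, with at most 30% in a related deaminase screen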;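 further: plate controls were A3A with DMSO for no effect and wells lacking A3A enzyme for full effect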
Target sequence (P31941 whole entry, looked up): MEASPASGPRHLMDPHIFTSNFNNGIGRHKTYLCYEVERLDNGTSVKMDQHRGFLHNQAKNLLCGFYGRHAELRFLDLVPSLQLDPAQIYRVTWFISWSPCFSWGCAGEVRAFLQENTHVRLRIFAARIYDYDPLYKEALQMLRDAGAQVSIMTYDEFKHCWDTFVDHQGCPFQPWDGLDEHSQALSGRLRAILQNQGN
Superoxide pick = yeast aging superoxide inhibition, cherry pick confirmation | shares compounds with CR mimetic SO | S. cerevisiae aging, superoxide DHE fluorescence; hits give low values | superoxide response (% of plate), % at 10 µM | actives 1% (n = 850);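 active means superoxide signal below 65% of the plate average of sample wells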;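 further: cells aged with compound for 7 days at 30 degrees C before staining; 100% equals mean DHE fluorescence of all compound wells on the plate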
DHE fluor count = compound alters DHE oxidation or fluorescence in yeast; S. cerevisiae BY4741, flow cytometry; hits give low values; 850 tested, under 10 active; fluorescence response, % at 10 µM; shares compounds with CR mimetic SO; AID 435000;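 active means fluorescence response below 15%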;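 further: percent of the mean fluorescence averaged over all compound wells on the plate; lower means stronger quenching of DHE signal or ROS scavenging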
The depositor's hits bear a star; ? = inconclusive; nt = not tested or not shown.

SMILES	NRP1-CendR mod	CR mimetic SO	PfM18AAP inh	ALR inh	A3G deaminase	A3A deaminase	Superoxide pick	DHE fluor count
COc1ccc(Cl)cc1C(=O)NCc1cnn(C)c1C	1	65*	3	nt	2	2	107	100
CCc1ccc(NC(=O)CSc2ccc(-c3ccccn3)nn2)cc1	-2	59*	11	-7	-9	-1	126	113
Cc1ccc(-c2nnn(CC(=O)N(CC(=O)NC(C)C)c3cnc4ccccc4c3)n2)o1	-1	91	11	-2	7	-1	nt	nt
O=C(NCCNC(=O)c1ccccn1)c1ccc(-c2ccccc2)cc1	0	108	1	-2	-2	-3	nt	nt
CCOc1cccc(/C=C/c2ccc3cccc(O)c3n2)c1OC	-4	42*	11	-3	-9	-5	101	95
O=C(c1ccccc1Br)N1CCN(c2ccccc2)CC1	0	98	0	?	-5	2	107	95
Cc1nc2c(C(=O)N3CCOCC3)cnn2c(C)c1Cc1cccc(Cl)c1	nt	109	12	-1	-4	-7	nt	nt
COc1cc(NC(=O)COC(=O)c2nc3nc(C)cc(C)n3n2)cc(OC)c1	4	98	-12	-18	-6	5	nt	nt
O=C(NCCOCC(F)(F)C(F)F)c1cc(F)c(F)cc1Cl	15	118	-2	-4	-3	0	nt	nt
COc1cc(/C=N/NC(=O)c2cccnc2)ccc1OC(=O)c1cc(OC)c(OC)c(OC)c1	9	112	1	nt	-4	-1	nt	nt
Cc1cccc(N2C(N)=C(C#N)C(C#N)(C#N)C2c2ccccc2)c1 (stereo not given)	2	104	-20	37	-1	0	nt	nt
O=C(CSc1nc(NS(=O)(=O)c2ccccc2)cc(=O)[nH]1)Nc1ccc(Cl)cc1	-1	nt	5	nt	nt	nt	nt	nt
COc1ccc(-n2nnnc2CNC(=O)c2ccc(S(=O)(=O)N3CCOCC3)cc2)cc1	-1	60*	nt	-1	5	3	107	114
CC1O[C@@H](OCC2O[C@@H](Oc3cc(O)c4c(c3)OC(c3ccc(O)cc3)CC4=O)[C@H](O)[C@@H](O)[C@@H]2O)[C@H](O)[C@H](O)[C@H]1O (stereo not given in full)	-1	62*	nt	nt	-2	0	104	92
CCCCn1c(SCC(=O)Nc2cc(C)on2)nnc1-c1ccncc1	9	98	-2	nt	-3	-1	nt	nt
COc1ccccc1NC(=O)CC(=O)Nc1ccccc1OC	1	89	6	-5	-9	-3	nt	nt
Nc1c(/C=C2\C=Nc3ccccc32)c(=O)nc2sc(CC(=O)N3CCOCC3)nn12	-5	96	9	nt	-3	-2	nt	nt
O=C1C=C(NCc2ccc(Cl)cc2)CC(c2ccco2)C1 (stereo not given)	-5	115	10	-25	2	6	nt	nt
COc1cc(C)c(/C=C(\C#N)C(=O)Nc2cccc(C)c2)cc1C(C)C	-2	50*	-1	-3	-7	-8	102	95
Cc1ccc(CN2CCSc3ccc(C(=O)NCc4ccco4)cc32)cc1	15	83	4	47	-2	0	nt	nt
C=CCC1=C/C(=C\c2c(N)n3nc(CC(=O)N4CCCC4)sc3nc2=O)C=C(OC)C1=O	-211	108	13	50	0	-1	nt	nt
C=CCN1C(=O)[C@@H]2Cc3c([nH]c4ccccc34)C(c3cc(OC)c(OC)c(OC)c3)N2C1=S (stereo not given in full)	-60	107	16	-12	-15	-6	nt	nt
COc1ccc(-c2nc3ccccc3c(=O)n2O)cc1	-8	61*	0	0	5	17	92	86
COCCNC(=O)CSc1nnc(-c2ccc(C)cc2)c(-c2ccc(C)cc2)n1	5	94	2	nt	16	-9	nt	nt
CCCCC(=O)NC(NC(=O)CCCC)c1ccc(OCCC)c(OC)c1	12	114	0	-2	-9	-1	nt	nt
CCOC(=O)C1(C)CCCN(C(=O)c2ccc(C#N)cc2)C1 (stereo not given)	0	nt	nt	nt	nt	nt	nt	nt

Assay outcomes: PubChem, several laboratories
